Screening data (PubChem)
Myeloid diff MLP = compounds promoting myeloid differentiation | ER-HoxA9 myeloid progenitors, lysozyme-GFP differentiation, flow cytometry | calls only at 10 µM | 360,000 tested, 1% active | AID 624256;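 active = normalized GFP-positive differentiation at or above the plate's own cutoff, the solvent-only control mean plus 3 SD; inconclusive = no clear call, values can overlap the other calls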;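 note: cells exposed to compound for four days before flow analysis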
M1 ag = activates human CHRM1 receptor; 360,000 tested, 0.33% active; AID 588814; CHO-K1 hM1, Fluo-8 calcium fluorescence, agonist mode; 0% DMSO, 100% acetylcholine EC100; P11229; activation, % at 3 µM;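 active = activation above the run's mean compound activation plus 3 SD, cut at about 16% in these data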;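 note: peak over basal fluorescence ratio within a 140 s kinetic read after compound addition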
CHRM1 PAM = positive allosteric modulators of human M1 muscarinic receptor; 360,000 tested, 0.088% active; CHO-K1 hM1, Fluo-8 calcium fluorescence, ACh EC20; 0% = ACh EC20, 100% = maximal ACh; activation, % at 3 µM; P11229; in the data active = activation above about 19%, passing the limit was not always enough
M1 antag = antagonists of human M1 muscarinic receptor. AID 588852. CHO-K1 hM1, Fluo-8 calcium fluorescence, ACh EC80 antagonist. P11229. 360,000 tested, 1.3% active. inhibition, % at 3 µM;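 active = percent inhibition above its own plate's cutoff, namely the mean of that plate's compound wells plus 3 SD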;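 note: peak over basal fluorescence ratio during 140 s after agonist addition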
SKN-1 block = C. elegans SKN-1 inhibition. C. elegans VP596 Pgst-4::GFP/RFP ratio, acrylamide-induced, 24 h. inhibition, % at 21.8 µM. 360,000 tested, 0.49% active. AID 624304;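 active = interference check ratio from 0.5 to 1.5 plus GFP to RFP signal ratio inhibition reaching or exceeding a fixed threshold, cut at about 30% in these data, passing the limit was not always enough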
ATG4B inh = inhibitors of human ATG4B cysteine protease | AID 504462 | ATG4B cleavage of LC3-PLA2, NBD-HPC fluorescence, 1 h | inhibition, % at 8.33 µM | 340,000 tested, 0.51% active; in the data active = inhibition above about 40%
Target sequence (Q9Y4P1 whole entry, looked up): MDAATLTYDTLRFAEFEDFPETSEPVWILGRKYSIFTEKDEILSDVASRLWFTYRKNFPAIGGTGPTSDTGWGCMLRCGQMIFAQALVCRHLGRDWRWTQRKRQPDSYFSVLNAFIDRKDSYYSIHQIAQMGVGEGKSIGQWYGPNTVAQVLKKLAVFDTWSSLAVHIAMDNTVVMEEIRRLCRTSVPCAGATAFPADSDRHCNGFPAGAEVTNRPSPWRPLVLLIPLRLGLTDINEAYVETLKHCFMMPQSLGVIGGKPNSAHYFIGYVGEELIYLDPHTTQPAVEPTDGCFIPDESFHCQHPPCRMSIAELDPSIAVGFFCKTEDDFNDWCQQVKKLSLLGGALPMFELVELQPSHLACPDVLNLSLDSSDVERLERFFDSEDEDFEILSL
Of the large screens only hits and unclear results are named; the others gave an inactive call. Only some compounds are listed: those with a hit (about 3.5% of all), similar ones and a draw of the others.

c1ccc(-c2cncnc2)nc1	none
CCCc1cc(C(=O)NC2CCCCC2)no1	none
CCCOc1cc(N(CC)CC)ccc1/C=C(/C#N)c1nc2ccc(C)cc2[nH]1	Myeloid diff MLP inconclusive, M1 antag 39.1
COc1ccc(S(=O)(=O)N(C)C[C@H]2Oc3ccc(NS(=O)(=O)c4cccs4)cc3C(=O)N([C@H](C)CO)C[C@@H]2C)cc1	Myeloid diff MLP active
Cc1cccc(NS(=O)(=O)c2cccc(C(=O)NCC(c3ccco3)N3CCCCC3)c2)c1 (stereo not given)	none
Brc1ccc(CSc2nnc(-c3ccccn3)n2Cc2ccco2)cc1	ATG4B inh 50
COc1ccc(C(C(=O)NC2CCCCC2)N(Cc2ccco2)C(=O)c2snc(C(N)=O)c2N)cc1 (stereo not given)	M1 antag 25
O=C(CN1CCCCC1)N1c2ccccc2Oc2ccccc21	M1 antag 75
CCOc1ccccc1-n1ccn(CC(=O)Nc2ccc(Br)cc2F)c(=O)c1=O	none
CCCNC(=O)c1ccc2snnc2c1	SKN-1 block 36
Cc1cc2nc3c(=O)n(CCc4ccccc4)c(=O)[nH]c3nc2cc1N	none
CC(=O)N(/N=C1\Sc2ccccc2C1=O)c1ccccc1	none
O=C(NCc1ccccc1)c1ccc(NC(=O)C2CCCCC2)cc1	none
COc1cc(NC(=O)Nc2nnc([C@@H]3C[C@H](O)[C@@H](CO)O3)s2)cc(OC)c1OC	none (no result: ATG4B inh)
Cc1ccc(OC2=NS(=O)(=O)c3ccccc32)cc1	Myeloid diff MLP active
CC1(C)OC(c2ccccc2)=C/C(=C/C=C2C(=O)c3ccccc3C2=O)O1	SKN-1 block 60
COc1cc(/C=C(\C#N)c2nc3ccc(C)cc3[nH]2)cc([N+](=O)[O-])c1O	none
COc1ccc(OCC(=O)Nc2c3c(nn2C(C)(C)C)CS(=O)(=O)C3)cc1	Myeloid diff MLP active
Cc1cc(NC(=O)c2cncc(Br)c2)ccc1NC(=O)c1cc2ccccc2o1	none
O=C1C(=O)N(CCN2CCOCC2)C(c2ccc(F)cc2)/C1=C(/O)c1ccc(S(=O)(=O)N2CCOCC2)cc1 (stereo not given)	M1 antag 31.1
CSc1ccc(/C=N/N2CCN(Cc3ccc(Cl)cc3)CC2)cc1	SKN-1 block 55
CC1(C(=O)Nc2cnc3ccccc3c2)CCN1C(=O)c1ccccc1CCc1ccccc1 (stereo not given)	SKN-1 block 39 (no result: ATG4B inh)
CCCOc1cc(C)c(S(=O)(=O)NCc2cccs2)cc1C	SKN-1 block 43.9
COc1ccc(F)cc1C(=O)C1CCCN(Cc2c(C)n(C)n(-c3ccccc3)c2=O)C1 (stereo not given)	M1 antag 36
COc1ccc2[nH]c(=O)c(CN(CC3CCCO3)C(=S)Nc3ccccc3)cc2c1 (stereo not given)	none
CCCCn1nnnc1C(c1cc2ccccc2o1)N1CCCC1 (stereo not given)	none (no result: M1 ag, CHRM1 PAM, M1 antag, ATG4B inh)
Cc1ccc(C)c(NC(=O)C(=O)NCCc2c[nH]c3ccccc23)c1	none
Cc1cccc2nc(CSc3nnc(N)s3)cn12	none
CSc1ccc(CN2CCC(C)(Oc3ccc4ccccc4c3)C2)cc1 (stereo not given)	Myeloid diff MLP active (no result: ATG4B inh)
CN(C(=O)c1ccc(NC(=O)Cc2ccc(NC(=O)C3CCN(C(=O)c4ccccc4)CC3)cc2)cc1)C1CCCC1	none
CCCNC(=O)c1nnsc1S(=O)(=O)c1ccc(Cl)cc1	Myeloid diff MLP inconclusive, M1 antag 96
Cc1cccc(OCc2nnc(SCCC(=O)O)n2-c2ccccc2)c1	none
O=C(CC12CC3CC(CC(C3)C1)C2)NC(=S)NCc1ccco1	none
CCc1ccc2nc(N(CCCN(C)C)C(=O)c3ccc(S(=O)(=O)N4CCCC4)cc3)sc2c1	M1 antag 39
Cc1ccc(OCc2ccc(C(=O)Nc3nccs3)o2)cc1C	SKN-1 block 55.6
C1=C(c2ccc(-c3ccccc3)cc2)Nc2ncnn2C1c1ccco1 (stereo not given)	M1 ag 120, M1 antag 45
OC(C#CCN1CCCCCC1)(c1ccccc1)c1cccnc1 (stereo not given)	M1 antag 98.8
CCCCn1cnc2c(SCc3ccccc3Cl)nc(N)nc21	none
CC(CN1CCCCC1)OC(=O)c1cc2ccccc2o1 (stereo not given)	M1 antag 36.9 (no result: Myeloid diff MLP)
C[C@@H]1CN([C@@H](C)CO)C(=O)CCCn2nncc2CO[C@@H]1CN(C)S(=O)(=O)c1ccccc1C#N	none (no result: ATG4B inh)
COc1cc(CN2CC(=O)N(c3cccc(Cl)c3C)C2=S)cc(OC)c1OC	none
CC[C@]12c3[nH]c4cc(-c5ccco5)ccc4c3CCN1C(=O)[C@@H](CC(=O)NCCCN(C)C)C[C@@H]2C(=O)N1CCN(C(=O)C2CC2)CC1	M1 antag 20.9 (no result: ATG4B inh)
O=C(c1ccco1)[C@@H]1[C@@H]2C(=O)N(c3ccccc3)C(=O)[C@@H]2C2c3ccccc3C=CN21 (stereo not given in full)	none
CC1(C(=O)Nc2cccc(C#N)c2)CCN1C(=O)Cc1ccc(-c2ccccc2)cc1 (stereo not given)	M1 antag 42 (no result: ATG4B inh)
O=C(NCc1ccccc1Cl)C1CCCN(c2ncnc3c2nc2n3CCCCC2)C1 (stereo not given)	Myeloid diff MLP active
CC(=O)OCCCN(C)CC/C=C1/c2ccccc2CSc2ccccc21	M1 antag 74
NCCN1C(=O)c2ccccc2C1(O)c1ccc(Cl)cc1 (stereo not given)	none (no result: ATG4B inh)
Cc1cccc(C)c1N(CC(=O)NCc1ccco1)C(=O)CNS(=O)(=O)c1ccc(F)cc1	none
COc1ccc(S(=O)(=O)N2CCCCC2)cc1NC(=O)CCNC(=O)c1ccc(Br)cc1	none
COC(=O)C[C@@H]1CC[C@H](NC(=O)c2ccccc2)[C@@H](CO)O1	none (no result: M1 ag, CHRM1 PAM, M1 antag, ATG4B inh)
O=C(Nc1cc(-c2ccccc2)[nH]n1)c1ccccc1	Myeloid diff MLP inconclusive, SKN-1 block 37
COc1ccc(C(=O)c2sc3nc(-c4ccccc4)ccc3c2N)cc1OC	Myeloid diff MLP active
C=CC(=O)N(CCC)C(c1ccccc1)c1ccccc1OC (stereo not given)	none
COc1ccc(C2NC(=O)NC(C)=C2C(=O)OCC2CCCCC2)cc1OC (stereo not given)	none
CCOC(=O)/C=C1\CC(C(=O)OCC)Oc2ccccc21 (stereo not given)	none
O=C(CN1CCCC(O)C1)N1c2ccccc2Sc2ccc(C(F)(F)F)cc21 (stereo not given)	M1 antag 99
COC(=O)c1ccc(Oc2ccc3nnc(C)n3n2)cc1	none
O=C(Nc1cc(Cl)ccc1-n1cncn1)c1ccc([N+](=O)[O-])s1	Myeloid diff MLP active
Cn1cccc1C1Nc2ccccc2NC2=C1C(=O)CC(C)(C)C2 (stereo not given)	M1 antag 41.7
Clc1ccc(-c2nnc(-c3ccccc3)c(N3CCSCC3)n2)cc1	SKN-1 block 38.2
COc1ccc(CNC(=O)CN2C(=O)C3C4C=CC(C4)C3C2=O)cc1 (stereo not given)	none
CCNS(=O)(=O)c1ccc(NC(=O)Nc2ccc3c(c2)OCO3)cc1	none
CC12CCC(=O)C=C1CCC1C2C(O)CC2(C)C(c3csc(N)n3)CCC12 (stereo not given)	M1 antag 42
Cc1ccc(NC(=O)C2=CC(c3ccc(C)cc3)=NS(=O)(=O)N2C)cc1	M1 antag 36
COC(=O)[C@H](Cc1c[nH]c2ccccc12)NC(=O)CCCc1c[nH]c2ccccc12	none
CC1(C)CC(=O)C=C(c2ccc(Oc3ccccc3)cc2)C1	none
Cc1cccc(OCC(=O)N2CCN(c3nnc(-c4ccccc4)c4ccccc34)CC2)c1	M1 antag 57
